Bioassay records (PubChem BioAssay)
An excerpt weighted towards active compounds, which were near 7.9% of everything screened.
MCF10A rerep: induces DNA re-replication in MCF 10a normal breast cells. MCF 10A DNA re-replication, Hoechst nuclear intensity, 48 h. Potency, µM (top dose mostly 46.1 µM), without a hit: top-dose activity, positive = re-replication, hits mostly activators. AID 624296. hit rate 2.9% among 350,000; also: % of control where 0% means no effect; nearly all actives have a fitted effect of over 50% in size
KB-V1 cytotox: kills drug-selected multidrug resistant KB-V1 cells; hit rate 3.4% among 400,000; KB-V1 MDR cells viability, CellTiter-Glo, 72 h; Potency, µM (titrated, usually from 46.1 µM), usual class: cytotoxic; also: % is scaled to controls: 0 for no effect and ±100 for the full control effect; nearly all actives have a fitted effect of over 60% in size
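In this primary screen, KB-V1 cells overexpressing P-gp are incubated with library compounds (lowest to highest concentration) for 72 h at 37 degrees C before a luminescent ATP viability read.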
HT1080NT lethal: kills 2HG-producing HT-1080-NT fibrosarcoma cells; Potency, µM (top dose mostly 46.1 µM), without a hit: at the top dose activity, negative = less viability, actives largely listed as cytotoxic; HT-1080-NT fibrosarcoma viability, CellTiter-Glo ATP luminescence, 48 h; hit rate 1.6% among 360,000; AID 686970;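 also: NT is the 2HG producing partner of a matched IDH1 knockdown line; 0% = DMSO-treated cells and -100% = media-only wells without cells; nearly all actives have a fitted effect of over 55% in size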
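HT-1080-NT; 750 cells/well; 5% FBS RPMI; 48 h compound, 37 degrees C; CellTiter-Glo luminescence; curve fitting and curve-class assignment.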
KB-3-1 tox: kills parental KB-3-1 adenocarcinoma cells; Potency, µM (highest dose often 46.1 µM), actives largely listed as cytotoxic; KB-3-1 viability, CellTiter-Glo ATP luminescence, 72 h; AID 1347075; hit rate 1.4% among 400,000; also: % is scaled to controls: 0 for no effect and ±100 for the full control effect; nearly all actives have a fitted effect of over 60% in size
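Cytotoxicity in the drug-sensitive parental line KB-3-1 was scored as loss of CellTiter-Glo luminescence following 72 h incubation with compound. Values come from curve fitting of normalized concentration-response data.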
SW480 rerep: induces DNA re-replication in SW480 colon adenocarcinoma cells; SW480 DNA re-replication, Hoechst DNA content imaging, 48 h; Potency, µM (highest dose often 46.1 µM), for inactives: at the highest dose re-replication activation, hits mostly activators; hit rate 1.8% among 340,000; AID 624297; also: % of control where 0% means no effect; nearly all actives have a fitted effect of over 55% in size
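SW480 cells exposed to compounds for 48 hr at 37 C, 5% CO2, then Hoechst-stained 40 min. Nuclear DNA content imaged by fluorescence scanning (405 nm excitation, 500-530 nm emission); re-replication scored as increased high-intensity nuclei.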
HT1080 IDH1KD tx: HT-1080 IDH1 knockdown cell toxicity (counter line); HT-1080 IDH1 knockdown viability, ATP luminescence, 48 h; Potency, µM (series often up to 46.1 µM), without a hit: top-dose activity, negative = toxicity, actives largely listed as cytotoxic; hit rate 2% among 360,000; AID 686971;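 also: 0% = DMSO wells and -100% = cell-free medium wells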
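In this qHTS, HT-1080 cells depleted of IDH1 are exposed for 48 h at 37 °C to compound titrations. Toxicity is scored from CellTiter-Glo luminescence, with DMSO as full viability and medium alone as none.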
The depositor's hits bear a star; i = inactive; ? = inconclusive; nt = not tested or not shown; [ ] = another dose, or the depositor's remark. Calls follow the shape of the dose curve; as a rule, active = well fitted curve in the direction sought with a large enough effect; inconclusive = small, poorly fitted or top-dose-only effect, or another doubt; inactive = no such curve, though single readings can be large; an effect the other way counts as inactive or inconclusive. Potency is read from the fitted curve at half-maximal effect.

SMILES	MCF10A rerep	KB-V1 cytotox	HT1080NT lethal	KB-3-1 tox	SW480 rerep	HT1080 IDH1KD tx
Cc1onc(-c2c(F)cccc2Cl)c1C(=O)OCC(=O)Nc1cccc(S(=O)(=O)N(C)C)c1	7%	4.1µM*	-6%	?	-1%	-14%
O=C(/C=C/Nc1ccccc1O)c1ccco1	-8%	i	-8%	i	-3%	-5%
O=C(CSc1ccc(-c2cccs2)nn1)Nc1ccccc1	16%	12µM*	-12%	i	-2%	-6%
COc1ccc(CNC(=O)c2ccc(-c3ccccc3)cc2)cc1	3%	i	25%	i	-5%[9.22 µM]	20%
COc1cccc(CN(CC(=O)NC2CCCC2)C(=O)CCC(=O)Nc2cc(C)on2)c1	0%	i	10%	i	-9%	19%
CCC1=NN(C(=O)C(=O)Nc2ccc(Br)cc2)C(O)(C(F)(F)F)C1 (stereo not given)	?	i	21µM*	i	47%	?
Cc1ccn2cc(-c3cc4ccccc4oc3=O)nc2c1	13%	?	-20%	i	21%	-21%
CCOc1ccc(S(=O)(=O)Nc2ccc(O)c(Sc3ncn[nH]3)c2)cc1	11%	i	1%	i	-2%	0%
COc1ccc(CC(=O)N2CC(=O)Nc3ccc(F)cc3C2c2ccccc2)cc1 (stereo not given)	nt	i	nt	i	nt	nt
COc1ccc(CNc2cccc3[nH]c(C(F)(F)F)nc23)cc1	43%	i	?	i	-5%	?
Cc1ccc2cc(CN(Cc3ccco3)C(=O)NCc3ccccc3)c(=O)[nH]c2c1C	25%	i	0%	i	10%	-10%
CCCCNCC(O)(c1ccc(Cl)cc1)c1ccc(Cl)cc1	?	i	?	i	-20%	18µM*
Cc1ccc(S(=O)(=O)Nc2nc3ccc(N)cc3s2)cc1	-4%	i	19%	i	-7%	12%
CCCn1c(N)c(C(=O)CSc2ncc(C(F)(F)F)cc2Cl)c(=O)[nH]c1=O	16µM*	?	-16%	i	22%	-1%
O=C(Nc1cc(Sc2ccccn2)cc([N+](=O)[O-])c1)c1cccc(F)c1	5%	13µM*	-25%	13µM*	-3%	?
O=C1C=CC(=C(c2ccc(O)cc2)c2ccc(O)cc2)C=C1	6.5µM*	?	9.2µM*	5.8µM*	?	12µM*
OCC1CCCCN1C(=S)Nc1ccc(Cl)cc1Cl (stereo not given)	0.82µM*	i	2%	i	?	-1%
Cc1cccc(N(CC(=O)NCc2ccccc2)C(=O)Cn2nnc(-c3ccc(C)o3)n2)c1	-6%	2.9µM*	1%	i	1%	-18%
CCOc1ccc(CCNC(=O)c2cccc(S(=O)(=O)N3CCCCC3)c2)cc1OCC	?	6.5µM*	-11%	?	7%	-28%
CCOC(=O)COc1cccc2c(=O)n(CC(=O)NCc3ccccc3)ccc12	1.5µM*	1.6µM*	0.52µM*	0.92µM*	?	0.46µM*
CN=C1SC(CC(=O)Nc2ccc(F)cc2F)C(=O)N1/N=C/c1ccc(OC(F)F)c(OC)c1 (stereo not given)	4.6µM*	i	-13%	i	24%	-1%
CC(NC(=O)CSc1nc2ccccc2n1C)c1ccccc1 (stereo not given)	1%	i	13%	i	-12%	23%
O=C(NCc1ccccc1)c1ccc2c(c1)CCN2S(=O)(=O)c1ccccc1	nt	i	nt	i	nt	nt
COc1cc(/C=N\Nc2nncn2N)ccc1OC(C)=O	?	i	?	i	?	?
C#CCOCCOCCOCCNc1nc(N2CCN(C(=O)CCCCCCCCCCNC(=O)Cn3cc(CCCCCN)nn3)CC2)nc(N2CCN(C(=O)CCCCCCCCCCNC(=O)[C@@H]([C@H](C)O)n3cc(C)nn3)CC2)n1	151%	i	-5%	?	0%	-15%
SMILES	MCF10A rerep	KB-V1 cytotox	HT1080NT lethal	KB-3-1 tox	SW480 rerep	HT1080 IDH1KD tx
Cc1ccc(-n2nc(CC#N)c(C#N)c2N)cc1	-7%	i	1%	i	-3%	9%
COc1ccc(-c2cc(C3CC3)nc3sc(C#N)c(N)c23)cc1	3.7µM*	i	-16%	i	13µM*	-19%
COc1ccc(Br)cc1/C=C/C(=O)Nc1ccc2ccccc2c1	?	i	11%	i	-2%	1%
O=C1CC(SC(=Nc2ccccc2)Nc2ccccc2)C(=O)N1c1ccc(Cl)c(Cl)c1 (stereo not given)	?	16µM*	?	?	?	?
CC(C)CN1C(=O)c2ccc(NC(=O)c3cccs3)cc2C1=O	?	13µM*	3%	i	-1%	?
O=C(N/N=C/c1ccccc1C(=O)O)c1ccc(COc2cccc3cccnc23)cc1	-7%	i	-2%	i	1%	2%
O=C1NC(Cc2ccccc2)c2nc3ccc(F)cc3c(=O)n2-c2cc3ccccc3cc21 (stereo not given)	nt	21µM*	5.8µM*	?	nt	5.8µM*
C=CC(=O)Nc1sc2c(c1C(N)=O)CCCC2	21µM*	?	-15%	?	?	-15%
O=C(CSc1nccc(=O)[nH]1)Nc1ccc2ccccc2c1	1%	i	5%	i	2%	4%
Cc1c(O)ccc2cc(S(=O)(=O)c3ccccc3)c(=O)oc12	4.1µM*	i	?	i	1.8µM*	-6%
CC(=O)c1ccc(S(=O)(=O)N2CCC(NC(=O)c3ccccc3)CC2)cc1	5%	i	5%	i	-27%	6%
O=C(/C=C/c1ccccc1Cl)Nc1ccccc1	4%	i	-7%	i	-5%	-20%
CCn1ncc(/C=N\NC(=O)COc2cc(C)cc(C)c2)c1C	9%	12µM*	-1%	?	?	?
CCn1c(-c2cc3c(C(F)(F)F)nn(C)c3s2)n[nH]c1=S	11%	10µM*	-4%	?	0%	0%
Cc1cc(C)n2c(Br)c(CSc3nc4ccccc4o3)nc2n1	6%	21µM*	-5%	i	-5%	2%
Cc1ccc(-c2noc(CCC(=O)NCCCN3CCN(c4cccc(Cl)c4)CC3)n2)cc1	?	16µM*	?	18µM*	?	?
COc1ccccc1CNCC(=O)Nc1cc(S(=O)(=O)N2CCOCC2)ccc1Cl	16%	?	3%	i	2%	11%
